# In all, about 33,000 sequences were measured (“E-score (-0.5 to 0.5)”: median about -0.035, highest 2% from about 0.34 on). The sample holds the highest values, similar sequences and a random draw of the others, so the mix is not that of the screen.
# Target: T1, Mot3 (UniProt P54785)
# T1 sequence: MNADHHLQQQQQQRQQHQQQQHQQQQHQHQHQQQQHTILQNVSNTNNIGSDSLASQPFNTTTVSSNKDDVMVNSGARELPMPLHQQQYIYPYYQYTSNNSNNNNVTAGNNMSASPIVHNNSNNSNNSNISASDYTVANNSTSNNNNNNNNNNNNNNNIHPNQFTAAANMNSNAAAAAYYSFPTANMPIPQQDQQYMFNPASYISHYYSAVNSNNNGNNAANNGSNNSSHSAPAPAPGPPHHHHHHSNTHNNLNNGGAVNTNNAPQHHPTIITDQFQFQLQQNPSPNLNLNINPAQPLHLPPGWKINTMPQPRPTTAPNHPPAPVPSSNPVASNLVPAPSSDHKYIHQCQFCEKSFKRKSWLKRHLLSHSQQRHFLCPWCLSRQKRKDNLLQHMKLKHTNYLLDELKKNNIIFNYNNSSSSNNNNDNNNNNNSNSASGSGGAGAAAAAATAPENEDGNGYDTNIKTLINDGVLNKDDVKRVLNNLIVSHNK
# Test: PBM E-score (8-mer binding enrichment) (E-score (-0.5 to 0.5)); higher = stronger / more preferred TF binding
# Settings: protein concentration: 200 nM; construct: GST-full length
# Outline: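 PURExpress in vitro transcription/translation supplied GST-tagged yeast transcription factors, either full-length or DNA-binding domain. Applied at about 100-200 nM to universal all-10-mer Agilent arrays double-stranded by primer extension, the bound protein was detected with fluorescent anti-GST. E-scores, modified Wilcoxon-Mann-Whitney statistics, were given by the Universal PBM Analysis Suite to ungapped eight-base words pooled with their reverse complements after masliner normalisation.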
row,Sequence,PBM E-score
1,GGTAGGAC,-0.172
2,ACACGTTA,0.345
3,GCACTCCC,-0.112
4,AACGTGCA,0.136
5,CTTGGCGA,-0.105
6,CATGTGTA,0.331
7,ACAGTAGT,-0.0747
8,TATGTAAA,0.434
9,AGGATTGC,-0.0652
10,AGGAAACG,0.339
11,ACACAGCG,0.318
12,TAACACGA,0.402
13,AATTGGTA,0.113
14,GAGTCGAA,-0.0456
15,GCTTACAC,0.178
16,AGCCTCAA,-0.265
17,ATACCTTA,-0.0699
18,CTCGTGTC,0.184
19,ATAGCGCC,0.228
20,CAGACCAC,-0.109
21,CAAGCAGC,-0.0458
22,TGGGTACA,0.0297
23,CGTGTTAC,0.308
24,AATCGACA,0.201
25,AAGCAACT,-0.0233

row,Sequence,PBM E-score
1,TAAAGCTA,0.19
2,GGATGTTA,0.172
3,AAGTGCCT,0.48
4,AAGCACCT,0.0273
5,CTGCCTAC,0.264
6,CAGATACG,-0.243
7,TAAAAGGA,0.189
8,ATAGGTGA,-0.0643
9,ATGCACTC,-0.061
10,GCTACCTA,0.0719
11,ACCTGTCA,-0.0178
12,ATCCTGAA,0.0408
13,AGGCACCT,0.491
14,GTGGATGA,-0.0229
15,AATGAGGT,-0.0627
16,TAGAGGAA,-0.0809
17,GGCCGAAA,-0.186
18,TACATACA,0.355
19,GAAGCTAC,-0.0982
20,ACCTACAC,0.258
21,TATAGGAA,0.412
22,AGCTATAA,-0.0249
23,AACATAGA,0.2
24,CGATCAAC,0.0859
25,AGGCTGTC,-0.15

row,Sequence,PBM E-score
1,ACACTTAC,0.188
2,GACAGGGA,-0.089
3,TAGGAACA,0.416
4,CGGAACTC,-0.29
5,AGGAGGCG,-0.163
6,TAAGGCAA,0.472
7,CCTTTACA,0.392
8,TCCGGAGA,-0.297
9,GTAGGTAA,0.346
10,AAATGTAG,0.151
11,AAGGCAAG,0.485
12,ACATAGGC,0.373
13,GAATGTAA,0.295
14,TAGGCAAA,0.48
15,CGTGTTTA,0.346
16,ATGAATGG,-0.0783
17,GGGCACCC,-0.0287
18,AGGCAAAC,0.482
19,CTGTCTCA,-0.258
20,ATAAAGGC,0.186
21,AACAGGCT,0.305
22,TCCAGGCA,0.463
23,CGCACCGA,-0.27
24,GGCCCAGA,-0.411
25,CGACAGGA,0.0979

row,Sequence,PBM E-score
1,CATGTTAA,0.411
2,AAGACCTG,-0.079
3,AAGGGGGC,-0.138
4,CTGAGGCA,0.257
5,ATGAACGG,0.0117
6,GCACAAGC,0.117
7,AACAGGCG,0.167
8,CTTGTAAC,0.281
9,ACCCCTTC,0.129
10,AAGGCATA,0.321
11,ATTCCTGA,0.136
12,GACTACCA,-0.0944
13,ACATGTCG,0.246
14,GCTCGGAC,-0.172
15,GTAAGGTA,0.321
16,GTGCCTTA,0.49
17,TCAAGGGA,-0.213
18,GAGGCATC,0.145
19,CGTACCAC,-0.0328
20,GTACACGA,0.327
21,ATTCACTA,0.124
22,CTGCAATC,-0.0301
23,CATGTCGC,0.175
24,CCTATGTC,0.172
25,ACAAGGAA,0.263

row,Sequence,PBM E-score
1,TAAGGCGA,-0.0665
2,CACACAAA,0.151
3,GCATTACC,0.0719
4,CATGCATG,0.0529
5,GGCTAATA,-0.151
6,ACGATCTC,-0.198
7,ATCTGAAC,-0.219
8,CCCGGTCG,-0.273
9,CTACTGTC,-0.103
10,CGCTCATA,-0.225
11,GCGCAAGC,-0.172
12,GGTGCCAC,-0.168
13,GCTGTGAC,-0.128
14,CGTGTAAA,0.438
15,TAAAGGCA,0.481
16,AATACACG,0.394
17,AGTGTGCC,0.355
18,CTGTATAA,0.0988
19,ATTCCTTA,0.211
20,TATTAACA,0.359
21,AGGCAACG,0.485
22,AATTACCA,0.174
23,GTCTACAC,0.275
24,AGTAAACA,0.251
25,GACACATC,-0.0862

row,Sequence,PBM E-score
1,ATTACAGC,0.127
2,ACCGCGAA,-0.0635
3,CCTGTGAA,0.254
4,CTGTTAAA,0.238
5,CTGCCTTA,0.059
6,TAAAAGCA,-0.123
7,ACACGCGG,0.252
8,CTGTGTGA,0.181
9,GCCCTTAC,-0.0326
10,AAGTTAAA,0.219
11,TGTACACA,0.34
12,ATGCGCTG,-0.00636
13,TGTTAAAA,0.343
14,AAGGAAAG,0.441
15,CGGTGTCC,-0.376
16,AGCAAGGG,-0.137
17,CATACAGC,-0.19
18,ACACGTGA,0.273
19,GGTACTCA,0.0108
20,AAATGCGG,-0.0946
21,GGTATGTA,0.343
22,AACCCACA,0.0686
23,AAAAGGAT,0.157
24,ACGTAAAC,0.251
25,ACGGAACT,-0.186

row,Sequence,PBM E-score
1,AAGGTACT,0.364
2,ATGCAAGG,-0.116
3,AGATTACT,0.101
4,ACGAAACT,-0.0505
5,GCAGGACC,-0.237
6,GAAAGGCC,-0.0302
7,ATTCTGAG,0.0253
8,CTAATTAC,0.289
9,AAAGCGTA,0.0441
10,AACATGCT,0.308
11,CAGGTAAG,0.271
12,AGTACCAG,-0.106
13,AGAGAATC,-0.0691
14,AGTGTAAG,0.00213
15,CAACAGGA,0.172
16,TACAGTAA,0.194
17,CCGAGGCA,0.308
18,GAAGGTAC,0.438
19,CTCGTCTA,-0.168
20,ACATGTTG,0.368
21,CCGGTACA,0.0242
22,CCTGCAGC,0.0434
